Structures can show the parent of a compound that is named as a salt. Values without a mark were called inactive.
System: NCI-H1688
Assay: inhibition of cell viability relative to untreated control (fraction); higher = stronger growth inhibition, active = 0.5 or more
Settings: 30 µM; 24 h
Procedure, shortened: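 NCI-H1688 small cell lung cancer cells were plated in 96-well plates at 3 × 10^3 cells/well, and 24 h later they were exposed to a natural compound library (TargetMol) at 30 µM for 24 h at 37°C with 5% CO2. Viability was measured in triplicate using Cell Counting Kit-8, read as absorbance at 450 nm. Inhibition of cell viability is given as a fraction, calculated from viability normalised to untreated cells.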

Row | Compound | inhibition of cell viability
1 | C1CCN2C[C@@H]3C[C@@H](CN4CCCC[C@@H]34)[C@H]2C1 [(-)-Sparteine sulfate pentahydrate] | 0.237
2 | Cc1[nH]ccc2c1[nH]c1cc(=O)ccc12 [Harmol] | 0.664 (active)
3 | CC(C)[C@H](NC(=O)[C@H](CC(=O)O)NC(=O)[C@H](CCCCN)NC(=O)[C@@H](N)CCCN=C(N)N)C(=O)N[C@@H](Cc1ccc(O)cc1)C(=O)O [Thymopentin] | 0.0248
4 | CNC[C@@H](O)c1ccc(O)c(O)c1 [L-Adrenaline] | 0.0228
5 | CO[C@H]1C[C@H](O[C@H]2[C@H](C)O[C@@H](O[C@@H]3/C(C)=C/C[C@@H]4C[C@@H](C[C@]5(C=C[C@H](C)[C@@H](C6CCCCC6)O5)O4)OC(=O)[C@@H]4C=C(C)[C@@H](O)[C@H]5OC/C(=C\C=C\[C@@H]3C)[C@]54O)C[C@@H]2OC)O[C@@H](C)[C@@H]1O [Doramectin] | 0.993 (active)
6 | O=c1c(-c2ccc(O)cc2)coc2cc(O)cc(O)c12 [Genistein] | 0.7 (active)
7 | CC(C)=CCC[C@](C)(O[C@@H]1O[C@H](CO[C@@H]2O[C@H](CO)[C@@H](O)[C@H](O)[C@H]2O)[C@@H](O)[C@H](O)[C@H]1O)[C@H]1CC[C@]2(C)[C@@H]1[C@H](O)C[C@@H]1[C@@]3(C)CC[C@H](O[C@@H]4O[C@H](CO)[C@@H](O)[C@H](O)[C@H]4O[C@@H]4O[C@H](CO)[C@@H](O)[C@H](O)[C@H]4O)C(C)(C)[C@@H]3CC[C@]12C [Ginsenoside Rb1] | -0.0384
8 | COc1ccc([C@@H]2CC(=O)c3c(O)cc(O[C@@H]4O[C@H](CO)[C@@H](O)[C@H](O)[C@H]4O[C@@H]4O[C@@H](C)[C@H](O)[C@@H](O)[C@H]4O)cc3O2)cc1O [Neohesperidin] | 0.00547
9 | CC[C@H](CC[C@@H](C)[C@H]1CC[C@H]2[C@@H]3CC=C4C[C@@H](O)CC[C@]4(C)[C@H]3CC[C@]12C)C(C)C [Beta-Sitosterol] | 0.185
10 | CCCCCCCCCCCCCCCCCCOCC(O)CO (centres undefined) [Batyl alcohol] | -0.0252
11 | COc1cc(/C=C/c2ccc(O)cc2)cc(OC)c1 [Pterostilbene] | 0.252
12 | CCCCCC1C(=O)CCC1CC(=O)OC (centres undefined) [Methyl Dihydrojasmonate;Hedione] | -0.235
13 | C=C(C)[C@@H]1CC[C@]2(C(=O)O)CC[C@]3(C)[C@H](CC[C@@H]4[C@@]5(C)CC[C@H](O)C(C)(C)[C@@H]5CC[C@]43C)[C@@H]12 [Betulinic acid] | 0.622 (active)
14 | CN(C)[C@@H]1C(O)=C(C(N)=O)C(=O)[C@@]2(O)C(O)=C3C(=O)c4c(O)cccc4[C@@](C)(O)[C@H]3C[C@@H]12 [Tetracycline hydrochloride] | 0.293
15 | CC(C)C[C@@H](NC(=O)[C@H](C)NC(=O)CNC(=O)[C@@H](NC=O)C(C)C)C(=O)N[C@@H](C)C(=O)N[C@@H](C(=O)N[C@H](C(=O)N[C@H](C(=O)N[C@@H](Cc1c[nH]c2ccccc12)C(=O)N[C@H](CC(C)C)C(=O)N[C@@H](Cc1c[nH]c2ccccc12)C(=O)N[C@H](CC(C)C)C(=O)N[C@@H](Cc1c[nH]c2ccccc12)C(=O)N[C@H](CC(C)C)C(=O)N[C@@H](Cc1c[nH]c2ccccc12)C(=O)NCCO)C(C)C)C(C)C)C(C)C [Gramicidin] | 0.981 (active)
16 | O[C@H]1[C@H]2c3cc4c(cc3CN3CCC(=C[C@@H]1O)[C@H]23)OCO4 [Lycorine chloride] | 0.931 (active)
17 | C[C@@H]1[C@H](O)[C@@H](C)/C=C/C=C/C=C/C=C/C=C/C=C/C=C/[C@H](O[C@@H]2O[C@H](C)[C@@H](O)[C@H](N)[C@@H]2O)C[C@@H]2O[C@](O)(C[C@@H](O)C[C@@H](O)[C@H](O)CC[C@@H](O)C[C@@H](O)CC(=O)O[C@H]1C)C[C@H](O)[C@H]2C(=O)O [Amphotericin B] | 0.0269
18 | C[C@H](CCC(=O)O)[C@H]1CC[C@H]2[C@@H]3[C@H](O)C[C@@H]4C[C@H](O)CC[C@]4(C)[C@H]3C[C@H](O)[C@]12C [Cholic Acid] | -0.419
19 | C=CC1=C(C)c2cc3[nH]c(cc4nc(cc5[nH]c(cc1n2)c(C)c5CCC(=O)O)C(CCC(=O)O)=C4C)c(C)c3C=C [Protoporphyrin IX] | 0.863 (active)
